Measured values as given in PubChem BioAssay (EPA / NIEHS).
Active and inactive are the calls of the source. The calls were made as follows: active = hit-call score of the fitted dose curve at least 0.9, where 1 is the maximum; inactive = score below 0.9.

Columns and labels:
[1] = read-out: Matrix Metallopeptidase 1 (MMP1), MMP1 (gene 4312); test: BSK_BE3C_MMP1: BioMAP Diversity Plus: BE3C Assay for Matrix Metallopeptidase 1 (MMP1) Biomarker Activity (AID 2283024); settings: primary human bronchial epithelial cells; actives raise or lower the signal
Summary of the method: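 ELISA measurement of MMP-1 after 24 h compound exposure of primary human bronchial epithelial cells. Changes in either direction fitted relative to DMSO; parallel SRB staining checked overt cytotoxicity.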

[2] = BSK_3C_Vis: BioMAP Diversity Plus: 3C Assay for Morphology Visualization (AID 2283025); settings: primary human endothelial cells (HUVEC);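 also: fitted both ways so gain or loss versus DMSO counts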;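 as to AC50: light microscopy image of cell morphology used as background control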
Summary of the method: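 Light-microscopy visualization of HUVEC cultures at 24 h post-treatment, with DMSO as baseline for bidirectional fitting.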

[3] = read-out: Pselectin, SELP (gene 6403); test: BSK_4H_Pselectin: BioMAP Diversity Plus: 4H Assay for Pselectin Biomarker Activity (AID 2283026); settings: primary human endothelial cells (HUVEC); actives raise or lower the signal
Summary of the method: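 ELISA of surface P-selectin on HUVEC, 24 h after dosing, with parallel SRB staining (0.1% after 10% TCA fixation, 560 nm) for overt cytotoxicity. Activity fitted in both directions relative to DMSO.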

[4] = BSK_4H_SRB: Viability Assessment in the BioMAP Diversity Plus: 4H Assay (AID 2283027); settings: primary human endothelial cells (HUVEC);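 also: cells exposed to compound for 24 h before staining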;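 as to AC50: curves fitted both ways versus DMSO so AC50 may be loss or gain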
Summary of the method: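 HUVEC, 24 h post-dose; 10% TCA fix, 0.1% SRB stain, A560 nm. Total protein = overt cytotoxicity, parallel to biomarker read. Bidirectional fit vs DMSO baseline.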

[5] = BSK_BE3C_SRB: Viability Assessment in the BioMAP Diversity Plus: BE3C Assay (AID 2283028); settings: primary human bronchial epithelial cells;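 as to AC50: fitted both ways so AC50 may mark signal gain or loss versus DMSO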
Summary of the method: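 Primary human bronchial epithelium; chemical dosing, 24 h; 10% TCA fix, 0.1% SRB stain, A560; bidirectional fit vs DMSO baseline.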

[6] = read-out: Thrombomodulin, THBD (gene 7056); test: BSK_3C_Thrombomodulin: BioMAP Diversity Plus: 3C Assay for Thrombomodulin Biomarker Activity (AID 2283029); settings: primary human endothelial cells (HUVEC); actives raise or lower the signal
Summary of the method: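 ELISA measurement of thrombomodulin on HUVEC surface 24 h after chemical dosing; activity fitted in both directions relative to DMSO vehicle.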

[7] = read-out: Urokinase-type plasminogen activator receptor (uPAR), PLAUR (gene 5329); test: BSK_4H_uPAR: BioMAP Diversity Plus: 4H Assay for Urokinase-type plasminogen activator receptor (uPAR) Biomarker Activity (AID 2283030); settings: primary human endothelial cells (HUVEC); actives raise or lower the signal
Summary of the method: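 HUVEC, 24 h post-dose; uPAR by ELISA; bidirectional fit vs DMSO baseline.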

[8] = read-out: Vascular endothelial growth factor receptor 2 (Homo sapiens) (UniProt P35968); test: BSK_4H_VEGFRII: BioMAP Diversity Plus: 4H Assay for Vascular endothelial growth factor receptor 2 (VEGFR2) Biomarker Activity (AID 2283031); settings: primary human endothelial cells (HUVEC); actives raise or lower the signal;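 as to AC50: cell-surface VEGFR2 protein level quantified by ELISA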
Summary of the method: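 HUVEC (human primary), 4H system; 24 h post-dose; VEGFRII by ELISA; bidirectional curve fit vs DMSO baseline; gain or loss of signal scored.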

[9] = read-out: Human Leukocyte Antigen - DR isotype (HLADR), HLA-DRA (gene 3122); test: BSK_BE3C_HLADR: BioMAP Diversity Plus: BE3C Assay for Human Leukocyte Antigen - DR isotype (HLADR) Biomarker Activity (AID 2283032); settings: primary human bronchial epithelial cells; actives raise or lower the signal
Summary of the method: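 Cell-surface HLA-DR ELISA readout at 24 h after dosing in the BE3C primary human lung bronchial epithelial system; gain or loss of signal against DMSO, with parallel sulforhodamine B staining of total protein for overt cytotoxicity.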

[10] = read-out: Vascular cell adhesion molecule 1 (VCAM1), VCAM1 (gene 7412); test: BSK_4H_VCAM1: BioMAP Diversity Plus: 4H Assay for Vascular cell adhesion molecule 1 (VCAM1) Biomarker Activity (AID 2283033); settings: primary human endothelial cells (HUVEC); actives raise or lower the signal
Summary of the method: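 VCAM-1 ELISA read 24 h after chemical dosing of HUVEC in the BioMAP 4H system, with gain or loss of signal fitted relative to DMSO. Parallel SRB staining (560 nm) checked overt cytotoxicity.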

[11] = read-out: Interferon-gamma inducible Protein 10 (IP10), CXCL10 (gene 3627); test: BSK_BE3C_IP10: BioMAP Diversity Plus: BE3C Assay for Interferon-gamma inducible Protein 10 (IP10) Biomarker Activity (AID 2283034); settings: primary human bronchial epithelial cells; actives raise or lower the signal
Summary of the method: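 IP-10 quantified by ELISA in human primary bronchial epithelial cell cultures at 24 hours post-dosing. Gain or loss of signal fitted relative to DMSO; parallel SRB staining assessed overt cytotoxicity.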

[12] = read-out: Monokine induced gamma interferon (MIG), CXCL9 (gene 4283); test: BSK_BE3C_MIG: BioMAP Diversity Plus: BE3C Assay for Monokine induced gamma interferon (MIG) Biomarker Activity (AID 2283035); settings: primary human bronchial epithelial cells; actives raise or lower the signal
Summary of the method: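 Dose cells (human primary bronchial epithelial), incubate 24 h, quantify MIG by ELISA, then fit concentration–response in both directions relative to DMSO control.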

[13] = read-out: Transforming growth factor beta 1 (TGFb1), TGFB1 (gene 7040); test: BSK_BE3C_TGFb1: BioMAP Diversity Plus: BE3C Assay for Transforming growth factor beta 1 (TGFb1) Biomarker Activity (AID 2283036); settings: primary human bronchial epithelial cells; actives raise or lower the signal
Summary of the method: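 ELISA readout of TGF-b1 from human lung bronchial epithelial primary cells, taken 24 h post-treatment. Gain or loss of signal fitted relative to DMSO baseline, with parallel SRB staining for overt cytotoxicity.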

[14] = read-out: urokinase plasminogen activator (uPA), PLAU (gene 5328); test: BSK_BE3C_uPA: BioMAP Diversity Plus: BE3C Assay for urokinase plasminogen activator (uPA) Biomarker Activity (AID 2283038); settings: primary human bronchial epithelial cells; actives raise or lower the signal
Summary of the method: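 ELISA read-out of uPA in human lung primary bronchial epithelial cultures, 24 h post-dosing. Gain or loss of signal fitted bidirectionally relative to DMSO baseline; cytotoxicity checked in parallel cultures via SRB total protein stain.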

[15] = read-out: Urokinase-type plasminogen activator receptor (uPAR), PLAUR (gene 5329); test: BSK_BE3C_uPAR: BioMAP Diversity Plus: BE3C Assay for Urokinase-type plasminogen activator receptor (uPAR) Biomarker Activity (AID 2283039); settings: primary human bronchial epithelial cells; actives raise or lower the signal
Summary of the method: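 uPAR levels were measured by ELISA after 24 h compound treatment of primary human bronchial epithelial cells, fitted in both directions relative to DMSO. Parallel SRB staining served as the cytotoxicity read-out.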

[16] = read-out: Interleukin-6 (IL6), IL6 (gene 3569); test: BSK_CASM3C_IL6: BioMAP Diversity Plus: CASM3C Assay for Interleukin-6 (IL6) Biomarker Activity for (AID 2283040); settings: primary human coronary artery smooth muscle cells; actives raise or lower the signal
[17] = read-out: Tissue plasminogen activator (tPA), PLAT (gene 5327); test: BSK_BE3C_tPA: BioMAP Diversity Plus: BE3C Assay for Tissue plasminogen activator (tPA) Biomarker Activity (AID 2283041); settings: primary human bronchial epithelial cells; actives raise or lower the signal
Summary of the method: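 tPA measured by ELISA 24 h after dosing human primary bronchial epithelial cells (BE3C system). Changes in either direction were fitted against DMSO. Parallel cultures were stained with SRB to flag overt cytotoxicity.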

[18] = read-out: Interleukin-8 (IL8), CXCL8 (gene 3576); test: BSK_CASM3C_IL8: BioMAP Diversity Plus: CASM3C Assay for Interleukin-8 (IL8) Biomarker Activity (AID 2283042); settings: primary human coronary artery smooth muscle cells; actives raise or lower the signal;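 also: IL-8 protein level quantified by ELISA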
[19] = read-out: Human Leukocyte Antigen - DR isotype (HLADR), HLA-DRA (gene 3122); test: BSK_CASM3C_HLADR: BioMAP Diversity Plus: CASM3C Assay for Human Leukocyte Antigen - DR isotype (HLADR) Biomarker Activity (AID 2283043); settings: primary human coronary artery smooth muscle cells; actives raise or lower the signal;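 also: cell-surface HLA-DR protein level quantified by ELISA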
[20] = read-out: Plasminogen activator inhibitor-1 (PAI1), SERPINE1 (gene 5054); test: BSK_BE3C_PAI1: BioMAP Diversity Plus: BE3C Assay for Plasminogen activator inhibitor-1 (PAI1) Biomarker Activity (AID 2283037); settings: primary human bronchial epithelial cells; actives raise or lower the signal
Summary of the method: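 PAI-1 was measured by ELISA in human primary bronchial epithelial cultures 24 h after chemical dosing, with cytotoxicity checked by SRB total-protein staining in parallel cultures. Activity was fitted in both directions relative to DMSO.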

Measured: AC50

CN1C(=O)CC[C@H]1c1cccnc1
not listed: [20]
inactive: all other assays above

Cc1cccc2ccccc12
not listed: [6] | [11] | [17] | [20]
inactive: all other assays above

CN(C[C@@H](CC[N+]12CCC(C3CCCCC3)(CC1)CC2)c1ccc(Cl)c(Cl)c1)C(=O)c1cc(C(F)(F)F)cc(C(F)(F)F)c1
inactive: [6] | [8]
active: [2] 13.3 µM | [3] 29.2 µM | [4] 16.5 µM | [5] 13 µM | [7] 29.1 µM | [9] 12.6 µM | [10] 32 µM | [11] 13.1 µM | [12] 29.6 µM | [13] 17.5 µM | [14] 16.6 µM | [15] 13.6 µM | [16] 15.9 µM | [17] 11.9 µM | [18] 24.7 µM | [19] 12.7 µM

Cc1ccc2oc(CN(Cc3ccccc3)C(=O)Nc3c(F)cc(F)cc3F)c(-c3ccc(Cl)cc3)c2c1
not listed: [6] | [11] | [14] | [20]
inactive: all other assays above

CCO[Si](CCCNC(N)=O)(OCC)OCC
not listed: [2] | [6] | [11] | [14] | [17]
inactive: all other assays above

O=C(Nc1ccc(Cl)cc1)Nc1ccc(Cl)c(Cl)c1
active: [3] 2.6 µM | [4] 2.02 µM | [7] 1.92 µM | [8] 2.19 µM | [9] 1.39 µM | [10] 3.48 µM | [11] 2.52 µM | [20] 1.11 µM | [15] 1.1 µM | [16] 12.7 µM | [19] 2.81 µM
inactive: [1] | [5] | [6] | [12] | [13] | [14] | [18]
